Data as given in PubChem BioAssay (NCI).
About 83,000 compounds went through this panel and 20% of them were active in at least one assay; those are over-represented in the sample as a whole.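 Method: cells in 96-well plates; compound added at one concentration; 48 h incubation; percent growth measured; values under 10 scored active.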 Active and inactive are the calls of the source.

Test system: MDA-MB-468 breast
Experiment: NCI-60 one-dose screen, 48 h (100 = growth as untreated, 0 = no growth, -100 = all killed)
Conditions: 10 µM unless noted

Compound | growth
Cn1cc(-c2csc(-c3c[nH]c4ncccc34)n2)c2cc(Br)cnc21 | 15.4% (inactive)
Cc1cccc(N2CCC(=O)NC2=S)c1 | 100% (inactive)
O=C1OCC/C1=C\OCCCO/C=C1\CCOC1=O | 92.8% (inactive)
COc1cc(/C=C/C(=O)N2c3ccccc3CC2C)c(OC)c2c1OCO2 (centres undefined) | 86.9% (inactive)
